The source of these data is the supplement of paper PMC10681739.

This assay has as its target T1, ETS1 (UniProt P14921).
T1 sequence: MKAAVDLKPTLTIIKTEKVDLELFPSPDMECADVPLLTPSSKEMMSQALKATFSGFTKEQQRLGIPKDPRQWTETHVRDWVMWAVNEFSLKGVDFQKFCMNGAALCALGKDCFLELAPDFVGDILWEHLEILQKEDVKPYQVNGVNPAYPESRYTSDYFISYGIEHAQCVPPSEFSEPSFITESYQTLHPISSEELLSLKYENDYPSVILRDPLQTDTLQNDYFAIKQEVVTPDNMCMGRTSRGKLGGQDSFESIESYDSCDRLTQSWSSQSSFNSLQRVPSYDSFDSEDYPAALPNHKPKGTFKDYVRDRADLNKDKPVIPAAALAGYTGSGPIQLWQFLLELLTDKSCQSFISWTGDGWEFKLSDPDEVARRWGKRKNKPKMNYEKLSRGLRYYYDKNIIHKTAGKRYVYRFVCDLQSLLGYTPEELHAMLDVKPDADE
The assay can be described thus: ETS1 binding intensity (PBM fluorescence), ETS1 alone (arbitrary fluorescence units); higher = stronger binding. The conditions noted are these: ETS1 concentration 1 nM; RUNX1 concentration 0 nM. The protocol:
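Cooperative genomic-context PBM: 36-bp genomic probes with neighbouring ETS1 and RUNX1 sites, double-stranded on Agilent 4x180k arrays. Full-length recombinant human ETS1 (1 nM) was incubated alone or with RUNX1 (25 nM) and detected with anti-ETS1 antibody plus Alexa488 secondary. Value is the median fluorescence intensity over 4 replicate spots; the ETS1+RUNX1 data were normalised to the ETS1-only data using probes without RUNX1 sites. The 36-bp variable region sits on the array probe with constant linker/primer flanks that are not printed.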
As for GGGACAGACTCTCCAGGATGTGGTTGGATTTTGGGC, the ETS1 binding intensity amounted to 1520.
Next, TTCAAAGGAGTCCAAGGAAGTGGTTTAACAGCGATG: 843; GGGCTATTGTTTCCTCCCCCATGTGACCACAGCCTC: 418; CCCCTTCCCGTTCTCCGAAAGTGCGCGGGTTGGAGC: 489.
Next, CACCTCAGCTTCCTGTGTAGCTGGGACCACAGGCAT: 687; AGAGCGAGGAGGACTTCCTGCGGCAGGTCGGCGTGA: 635.
Next, GTGTTTCCTCTTTGTTTTGGGGCTGTGGTTGCCACA: 414; TAGGCTGAAGACTTCCGCCCCGCAGAGGACTTGCCT: 1040.
In turn, TTCATCTACTTCCCGCCACACCCACAGAGAAGCCCA showed an ETS1 binding intensity of 469.
Next, GTCACAGGAAAGAAGGAGCCTCGCCTTAACCGCACC: 447; AGGTTTTGAAAGAGGAAACCACATACCCGAAAACCA: 1120; GGCAGGAAAGAGCTGATGCATTTCAACCGCAGCCTG: 520.
The same measure for CGAAAGTGACCGGAAGTAACCGCCGGGCCAAGATGG: 17800; for TGACTAAGACCGGAAGAAACCACAAAAACACAAAAA: 2580; for AGAACAGCAGGAAATAAATACCCACCTCAGGACTGC: 959.
Next, GAATCACCATTTCCTCACTCCCACACAACCATGTTG: 485; AGCTAGGACAGGATGTGAAAACCACACTGACAAAGT: 2620.
With AAAGGGAAGTTGGCGGGAGTTCAAAACCACCGGGGC, the ETS1 binding intensity turned out to be 347.
Next, CCCTCATCTTCCTGCTTCAGGCAGCTGTGGTTTACC: 420; CAGTGGCAGGAAGAGGTCAGAAACCACTCGTGGTGG: 718; TGGGGCTCTTCCTGCTTATGTGACCACAGCACCTTG: 402.
In the case of AAAAAATGGAGGAAGTTACCTCCAGTGGTTTTGTGA, the ETS1 binding intensity was 751.
The sequence TGTGTATGAGAACGGATATAGGTGGTTTTATAAGGA registered an ETS1 binding intensity of 1890.
The same measure for CGAAGAGGAAGCCCCTGTATCACCCCACAAGAAGCC: 544; for AAAACAAGGACTTCCGCCTCCCTGCGGTCCCTCCCC: 2140.
Next, TGTTCAGGAACAGGAAATGAAACCCCGCAGCTTTGA: 8520; GGCGGCCTCAACTTCCGCGGTGGGACTCCGGAGCAG: 503.
Next, GTTGAAATTGAGCTTCCGTTGGTGGTTAACCCTCTG: 648; CCTCTGTTCTTCACAGGAAGCCACAGGCCTCCCCTG: 2840; AAGTGGAGAGCGGAAGTGAGCTGTGGGTGACTGCAG: 6780.
AGTCAAACAGGATGTGGCTGGGGAGGCGGTTGTCAC gave an ETS1 binding intensity of 3750.
The same measure for AATTGTCAATGGCAGGAAGCCACCACATGAAGAGAT: 1290; for GCTCTGGCGGAAGATGTCCCTGCGGTGCAGCTGCCG: 397.
The same measure for GCCCGCCCCGGAAGTGCAAACTGTGTGGTCTGGCAG: 3980; for CAAGCCAACATCCTGACAGTTTAGAAACCACAGGAG: 464.
Next, AGCTTCCTGTTTGGCCTTGCTGATGTCACCGCATTA: 729; AACAGTACTTCCGGGGCAAGTGAGCGCCCACAAGGC: 934.
The sequence GTTCATCCAGGAAACCCCAACCCAGTGCCGCAGTAT came in with an ETS1 binding intensity of 538.
The same measure for TTAGGCAGAGCTCATTTCCGCCCACATCAAAAGTAA: 1710; for AACAAACCGGATGGGGTTGCCACCCGCAATCTTGTC: 2030.
